We go through six molecules from PubChem BioAssay.

The source made the active and inactive calls.

The subject of assay [1] is Plasmodium falciparum Sir2 (PF13_0152, Sir2A). Nature of the assay: pfSir2 binders on small-molecule microarrays, primary screen, biochemical, small-molecule microarray, 635 nm fluorescence (AID 1098).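 Note: score merges spot fluorescence intensity with its signal-to-noise ratio.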 To be noted: small-molecule microarray binding, fluorescence 635 nm; higher = more signal.
Assay [2] can be described thus: small-molecule microarray binders of probe aDKK1, primary screen, biochemical, biotinylated probe, 635/667 nm fluorescence (AID 1099).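 Note: score merges 667nm spot fluorescence with signal to noise across triplicate slides.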 To be noted: higher = more signal.
Assay [3] in a line: small-molecule microarray binders of probe aCHRDL2, primary screen, biochemical, biotinylated probe, 635/667 nm fluorescence (AID 1100). To be noted: higher = more signal.
Assay [4] is described as follows: splicing luciferase reporter signal modulators, primary screen, spliceosome inhibition project, cell-based, HEK293, splice +/- reporter (AID 1101).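 Note: HEK293 cells carrying a splicing-competent luciferase reporter gene; test concentration not given here.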 To be noted: luminescence, 24 h, higher = more signal, called active from +8 up or from −8 down. On the technique in general: A reporter such as luciferase makes a cellular process visible.
The target in assay [5] is Fibroblast growth factor 10 (Homo sapiens) (UniProt O15520). Description: FGF10 binders on small-molecule microarrays, primary screen, biochemical, small-molecule microarray, 635 nm fluorescence (AID 1102). To be noted: FGF10 binding, fluorescence 635 nm, higher = more signal.
Assay [6] concerns glycogen synthase kinase-3 (GSK3A per assay name; protocol says GSK3B). Nature of the assay: GSK3 binders on small-molecule microarrays, primary screen, biochemical, small-molecule microarray, 635 nm fluorescence, GSK3A (AID 1103). Note: the record names both GSK3A and GSK3B. To be noted: small-molecule microarray binding, fluorescence 635 nm; higher = more signal.
Assay [7] addresses Epidermal growth factor receptor (Homo sapiens) (UniProt P00533). Description: EGFR binders on small-molecule microarrays, primary screen, biochemical, small-molecule microarray, 635 nm fluorescence (AID 1104).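 Note: score merges 667 nm emission intensity with spot signal to noise over triplicate slides.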 To be noted: EGFR binding, higher = more signal.
For assay [8], the target named is Follistatin-related protein 3 (Homo sapiens) (UniProt O95633). Nature of the assay: FSTL3 binders on small-molecule microarrays, primary screen, biochemical, small-molecule microarray, 635 nm fluorescence (AID 1105).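 Note: score merges emission near 667 nm and signal to noise per printed spot across three slides.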 To be noted: FSTL3 binding, higher = more signal.
Assay [9] concerns the target Dickkopf-related protein 1 (Homo sapiens) (UniProt O94907). Description: DKK1 binders on small-molecule microarrays, primary screen, biochemical, small-molecule microarray, 635 nm fluorescence scan (AID 1106).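 Note: score merges emission near 667 nm with signal to noise over three replicate slides.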 To be noted: DKK1 binding, higher = more signal.
For assay [10], the system named is Inhibin beta A chain (activin A). Description: INHBA (activin A) binders on microarrays, primary screen, biochemical, small-molecule microarray, 635 nm fluorescence scan (AID 1107).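 Note: mouse activin A protein probed at 4.33 µg/mL on printed slides; score merges bound-protein fluorescence near 667 nm with spot signal-to-noise.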 To be noted: small-molecule microarray binding, higher = more signal.
The subject of assay [11] is Human papillomavirus type 1a protein E7 (residues 44-93). Description: HPV1a E7 fragment binders on microarrays, primary screen, biochemical, small-molecule microarray, residues 44-93, 635 nm fluorescence (AID 1108).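 Note: E7 fragment applied at 1 µg/mL in TBST for 1 h at 4 C; score combines spot fluorescence with its signal to noise ratio.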 To be noted: small-molecule microarray binding, fluorescence 635 nm; higher = more signal.
Assay [12] can be described thus: modulators of HCV replicon luciferase signal, primary screen, HCV replication inhibitor project, Huh7 cells, luciferase reporter (AID 1109).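 Note: huh7 hepatoma cells harbouring a luciferase neomycin HCV replicon reporter; luciferase luminescence as measure of HCV replicon replication; test concentration not given here.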 To be noted: 48 h, higher = more signal. For orientation: Replicon systems follow genome replication, usually without infectious particles.
Assay [13] concerns the target Left-right determination factor 2 (Homo sapiens) (UniProt O00292). Nature of the assay: LEFTY2 binders on small-molecule microarrays, primary screen, biochemical, small-molecule microarray, 635 nm fluorescence scan (AID 1110). To be noted: LEFTY2 binding, higher = more signal.
For assay [14], the target named is Calmodulin-1 (Homo sapiens) (UniProt P0DP23). Description: CALM1 binders on microarrays, EGTA buffer, profiling panel, biochemical, small-molecule microarray, Cy5-labelled CALM1 (AID 1111).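 Note: labelled calmodulin applied in Tris saline Tween buffer holding calcium plus EGTA and DTT.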 To be noted: Cy5-CALM1 binding fluorescence, higher = more signal.
Assay [15] shares this target. Nature of the assay: calcium-bound CALM1 binders on microarrays, profiling panel, artefact control for SMM control-protein annotation, biochemical, small-molecule microarray, Cy5-labelled CALM1, plus calcium (AID 1112).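 Note: score merges spot fluorescence with signal to noise from triplicate slides.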 To be noted: Cy5-CALM1 binding fluorescence, higher = more signal.
Assay [16] is described as follows: small-molecule microarray binders of probe aWnt5a, primary screen, biochemical, biotinylated probe, 635/667 nm fluorescence (AID 1113).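 Note: score merges 667 nm fluorescence intensity with signal-to-noise per printed feature.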 To be noted: higher = more signal.
Assay [17] in a line: small-molecule microarray binders of probe aShh, primary screen, biochemical, biotinylated probe, 635/667 nm fluorescence (AID 1114).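 Note: probe is biotin-labelled aShh protein from a stem cell growth factor screen; measures binding of labelled protein to compounds printed on the slide; score merges feature fluorescence at 667 nm with signal-to-noise.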 To be noted: higher = more signal.
The nature of assay [18]: small-molecule microarray binders of probe aNog, primary screen, biochemical, biotinylated probe, 635/667 nm fluorescence (AID 1115).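 Note: probe is biotinylated aNog protein used at 0.15 µg/mL for 1 h at 4 C; z-score combines 667 nm fluorescence of each spot with its signal to noise.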 To be noted: higher = more signal.
Assay [19] has as its target Torsin-1A-interacting protein 1 (Homo sapiens) (UniProt Q5JTV8). Description: LAP1 binders from COS7 cell lysate, primary screen, small-molecule microarray, 635/667 nm fluorescence (AID 1116). To be noted: COS7-hLAP1 lysate binding, 635 nm fluorescence, higher = more signal.
Assay [20] has as its target Alpha-bungarotoxin (Bungarus multicinctus) (UniProt P60615). Description: alpha-bungarotoxin binders on microarray, profiling panel, artefact control for SMM control protein annotation, biochemical, small-molecule microarray, Alexa647 label, 635/667 nm fluorescence (AID 1117). To be noted: alpha-BTX-A647 binding fluorescence, higher = more signal.

Follistatin-related protein 3 (Homo sapiens), sequence (O95633 whole entry, looked up): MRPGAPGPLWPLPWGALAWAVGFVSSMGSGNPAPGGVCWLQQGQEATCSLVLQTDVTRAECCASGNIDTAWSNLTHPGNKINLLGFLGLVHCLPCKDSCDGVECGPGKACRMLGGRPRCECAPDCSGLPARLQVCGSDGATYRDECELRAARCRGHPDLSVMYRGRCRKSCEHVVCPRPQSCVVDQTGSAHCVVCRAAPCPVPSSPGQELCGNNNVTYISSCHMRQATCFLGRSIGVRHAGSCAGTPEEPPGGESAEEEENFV
Left-right determination factor 2 (Homo sapiens), sequence (O00292 whole entry, looked up): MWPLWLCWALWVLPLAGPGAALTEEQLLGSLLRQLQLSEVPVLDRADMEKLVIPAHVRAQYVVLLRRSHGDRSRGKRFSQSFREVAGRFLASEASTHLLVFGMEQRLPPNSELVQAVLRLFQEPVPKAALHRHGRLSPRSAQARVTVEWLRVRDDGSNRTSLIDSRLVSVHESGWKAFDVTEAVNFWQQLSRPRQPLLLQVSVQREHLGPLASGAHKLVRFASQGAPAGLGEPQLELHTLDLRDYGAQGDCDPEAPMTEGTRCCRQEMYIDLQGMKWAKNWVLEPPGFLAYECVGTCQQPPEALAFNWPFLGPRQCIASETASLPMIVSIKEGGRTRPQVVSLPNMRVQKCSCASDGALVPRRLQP
Torsin-1A-interacting protein 1 (Homo sapiens), sequence (Q5JTV8 whole entry, looked up): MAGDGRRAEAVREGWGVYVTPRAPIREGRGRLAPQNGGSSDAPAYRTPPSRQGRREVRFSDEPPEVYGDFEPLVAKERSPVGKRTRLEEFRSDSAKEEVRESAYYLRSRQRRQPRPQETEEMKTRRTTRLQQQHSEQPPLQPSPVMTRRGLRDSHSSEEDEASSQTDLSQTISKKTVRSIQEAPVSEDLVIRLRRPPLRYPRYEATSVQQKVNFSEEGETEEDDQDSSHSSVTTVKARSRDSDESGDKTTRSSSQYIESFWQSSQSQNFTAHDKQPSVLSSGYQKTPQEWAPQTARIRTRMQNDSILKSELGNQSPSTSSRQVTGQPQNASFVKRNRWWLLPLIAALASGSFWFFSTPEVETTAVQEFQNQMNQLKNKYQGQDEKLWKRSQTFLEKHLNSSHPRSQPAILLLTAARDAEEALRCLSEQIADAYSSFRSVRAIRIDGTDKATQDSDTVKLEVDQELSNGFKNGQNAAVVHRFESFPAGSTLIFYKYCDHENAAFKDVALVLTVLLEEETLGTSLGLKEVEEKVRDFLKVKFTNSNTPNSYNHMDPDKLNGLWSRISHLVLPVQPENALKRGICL
Dickkopf-related protein 1 (Homo sapiens), sequence (O94907 whole entry, looked up): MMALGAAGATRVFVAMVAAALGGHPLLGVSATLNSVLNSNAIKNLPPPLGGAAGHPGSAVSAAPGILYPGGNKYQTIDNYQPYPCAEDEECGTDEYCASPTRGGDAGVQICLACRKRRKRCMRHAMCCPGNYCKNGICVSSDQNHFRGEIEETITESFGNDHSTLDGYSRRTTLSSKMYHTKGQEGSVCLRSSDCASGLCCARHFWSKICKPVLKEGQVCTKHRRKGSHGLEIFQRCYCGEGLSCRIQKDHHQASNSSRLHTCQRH
Epidermal growth factor receptor (Homo sapiens), sequence (P00533 whole entry, looked up): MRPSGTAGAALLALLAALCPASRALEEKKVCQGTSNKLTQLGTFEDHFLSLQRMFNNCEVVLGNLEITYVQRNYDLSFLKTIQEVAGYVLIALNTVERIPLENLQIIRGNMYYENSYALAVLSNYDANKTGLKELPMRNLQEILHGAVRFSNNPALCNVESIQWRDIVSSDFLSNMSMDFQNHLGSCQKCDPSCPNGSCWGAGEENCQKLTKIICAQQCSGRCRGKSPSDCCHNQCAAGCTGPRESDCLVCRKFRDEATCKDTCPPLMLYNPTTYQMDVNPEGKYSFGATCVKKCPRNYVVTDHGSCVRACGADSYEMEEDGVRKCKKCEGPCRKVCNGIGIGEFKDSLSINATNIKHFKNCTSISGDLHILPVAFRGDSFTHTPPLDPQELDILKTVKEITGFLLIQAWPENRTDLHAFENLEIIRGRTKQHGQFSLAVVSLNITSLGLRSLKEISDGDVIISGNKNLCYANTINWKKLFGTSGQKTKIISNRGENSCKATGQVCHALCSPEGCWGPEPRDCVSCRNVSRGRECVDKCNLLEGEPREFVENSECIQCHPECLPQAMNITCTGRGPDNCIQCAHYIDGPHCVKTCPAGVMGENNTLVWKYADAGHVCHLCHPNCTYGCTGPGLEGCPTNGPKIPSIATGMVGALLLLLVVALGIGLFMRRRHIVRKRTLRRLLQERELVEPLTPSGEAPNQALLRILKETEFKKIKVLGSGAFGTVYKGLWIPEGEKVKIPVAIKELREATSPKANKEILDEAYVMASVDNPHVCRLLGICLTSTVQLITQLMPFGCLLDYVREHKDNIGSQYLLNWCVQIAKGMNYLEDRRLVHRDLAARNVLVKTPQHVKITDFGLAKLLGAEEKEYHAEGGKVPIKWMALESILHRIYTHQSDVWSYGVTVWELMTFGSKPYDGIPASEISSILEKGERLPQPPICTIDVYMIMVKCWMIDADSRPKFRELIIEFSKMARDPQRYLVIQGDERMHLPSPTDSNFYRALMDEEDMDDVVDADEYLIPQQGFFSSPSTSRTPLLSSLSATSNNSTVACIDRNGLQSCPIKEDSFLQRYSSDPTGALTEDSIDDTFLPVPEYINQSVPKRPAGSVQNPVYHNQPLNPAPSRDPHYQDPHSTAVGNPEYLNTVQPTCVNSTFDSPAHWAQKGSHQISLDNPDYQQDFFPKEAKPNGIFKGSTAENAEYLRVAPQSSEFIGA
Alpha-bungarotoxin (Bungarus multicinctus), sequence (P60615 whole entry, looked up): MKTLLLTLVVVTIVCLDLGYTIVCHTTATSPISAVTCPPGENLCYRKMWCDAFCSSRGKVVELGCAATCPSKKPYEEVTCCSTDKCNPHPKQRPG
Fibroblast growth factor 10 (Homo sapiens), sequence (O15520 whole entry, looked up): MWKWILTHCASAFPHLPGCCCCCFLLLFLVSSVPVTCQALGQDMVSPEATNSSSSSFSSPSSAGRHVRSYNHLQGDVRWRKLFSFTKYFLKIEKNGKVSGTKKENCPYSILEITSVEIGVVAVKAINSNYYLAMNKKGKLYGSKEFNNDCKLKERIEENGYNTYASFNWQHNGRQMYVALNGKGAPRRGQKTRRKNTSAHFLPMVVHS

`C=CCC(OC(C)=O)[C@@H]1[C@@H](N(Cc2ccc(-c3ccccc3)cc2)C(=O)Cc2ccc(F)cc2)c2cc(OCCCO)ccc2N1C(=O)c1ccc2ccccc2n1` (stereo not given in full): the composite z-score in assay [1] is 0.295; in assay [2], 0.0021; in assay [3], 0.531; in assay [5], 0.0915; in assay [6] it was -0.226; in assay [7], -0.294. In addition, the composite z-score in assay [8] is -0.112; in assay [9], -0.221; in assay [10] it was 1.27; in assay [11] it was -0.689; in [13], -0.456; in assay [14] it was 0.168. Besides, the composite z-score in assay [15] was 0.72; in [16] it was -0.0125; in [17], -0.206; in assay [18], -0.395; in [19], 0.79; in [20] it was 0.414. Moreover, the z-score in [4] was -0.457 (inactive); in [12], -0.213.
For the molecule `COC(=O)[C@@]1(Cc2ccc(F)cc2)[C@H]2c3cc(C(=O)N4CCCC4)n(Cc4cccc5ccccc45)c3C[C@H]2CN1C(=O)c1ccccc1`, the composite z-score in assay [1] is 1.53; in assay [2], 0.479; in assay [3] it was 0.854; in assay [5], 0.427; in assay [6], -0.423; in assay [7], 0.329. Besides, the composite z-score in assay [8] was 0.286; in assay [9], -0.538; in assay [10], 0.644; in [11], 1.37; in assay [13], -0.201; in assay [14], 1.23. In addition, the composite z-score in [15] came out at 0.0721; in [16], 0.0859; in assay [17] it was 0.111; in assay [18], 1.36; in assay [19] it was 1.84; in [20], 1.07. Moreover, the z-score is -2.29 (inactive) in assay [4] and -1.37 in assay [12].
For `CC(C)Cc1ccc(CN2CC[C@@H](NS(=O)(=O)c3ccccc3)C2)cc1`, the composite z-score in assay [1] is -0.265; in [2], -0.367; in [3], -0.747; in assay [5], -0.0725; in assay [6], -0.375; in assay [7], -0.608. Besides, the composite z-score was 0.0789 in [8]; 0.292 in [9]; 0.298 in assay [10]; 0.429 in assay [11]; 0.0423 in assay [13]; -0.856 in [14]. Further, the composite z-score was -0.859 in assay [15]; -0.176 in assay [16]; -0.455 in assay [17]; -0.438 in assay [18]; -0.633 in assay [19]; -0.577 in [20]. Also, the z-score is 3.53 (inactive) in assay [4] and -4.17 in [12].
As to `C[N+](C)(C)CCCCCCNC(=O)[C@H]1C[C@H]2C(=O)N3CCC[C@H]3C(=O)N2[C@H]1c1ccc(O)cc1`, the composite z-score is 1.07 in [1]; -0.258 in assay [2]; -0.201 in assay [3]; 0.205 in assay [5]; 0.196 in assay [6]; -0.278 in assay [7]. In addition, the composite z-score in assay [8] came out at 0.196; in [9] it was 0.744; in [10] it was 1.03; in [11], 1.41; in assay [13] it was 0.26; in assay [14] it was 0.0573. Also, the composite z-score in assay [15] is -0.965; in assay [16] it was -0.178; in [17] it was 0.0639; in assay [18], -0.29; in [19], 0.541; in assay [20], -0.37. Besides, the z-score is -0.677 (inactive) in [4] and 0.741 in [12].
`C=CCOC(=O)[C@H]1[C@@H]2C(=O)O[C@@H](c3ccccc3)[C@@H](c3ccccc3)N2[C@@H](c2ccc(OCCOC(=O)[C@@H]3C[C@@H]4C(=O)N5CCC[C@H]5C(=O)N4[C@@H]3c3ccc(O)cc3)cc2)[C@]12C(=O)Nc1ccccc12`: the composite z-score is 1.53 in assay [1]; -0.294 in assay [2]; 0.0807 in [3]; 0.629 in assay [5]; 1.28 in assay [6]; 0.586 in assay [7]. The composite z-score in [8] is 1.21; in assay [9], 1.45; in [10], -0.23; in assay [11], 1.4; in [13] it was 0.677; in [14] it was 0.823. Further, the composite z-score in assay [15] is 0.0257; in assay [16], -0.1; in assay [17] it was 0.0121; in assay [18], -0.467; in [19] it was 0.808; in [20], 1.18. The z-score in assay [4] was 0.109 (inactive); in [12], -1.81.
Turning to `COC(=O)[C@@]1(Cc2ccc(F)cc2)[C@H]2c3cc(C(=O)N(C)C)n(CCc4ccccn4)c3C[C@H]2CN1C(=O)c1ccccc1`, the composite z-score in [1] amounted to 0.219; in [2] it was 0.849; in assay [3] it was 0.312; in assay [5], 0.355; in assay [6] it was 1.36; in assay [7] it was 0.472. In addition, the composite z-score in [8] was 0.869; in assay [9], 0.41; in assay [10], 0.403; in [11], 1.39; in assay [13] it was 0.384; in [14], -0.012. Besides, the composite z-score in assay [15] is -0.47; in assay [16], 1.12; in assay [17], -0.394; in assay [18], 0.796; in assay [19], 0.468; in assay [20], 0.292. The z-score in assay [4] is -3.62 (inactive); in [12], -0.72.
